The record followed here is PubChem BioAssay (NCI).

Several values for one entry are separate records, joined by “and”; a condition that tells them apart may be missing. Equal entries are not always repeated. About 83,000 compounds went through this panel and 20% of them were active in at least one assay; those are over-represented in the sample as a whole.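 Interpretation: 100, growth as untreated; towards 0, rising growth inhibition; 0, no net growth; 0 to -100, cell death. Compounds scoring below 10 were considered active.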 Activity calls are given as the source filed them.

The first test relates to HOP-62 NSCLC. Description: NCI-60 one-dose screen, 48 h (100 = growth as untreated, 0 = no growth, -100 = all killed). Particulars: 10 µM unless noted.
As for `Cc1nc(Nc2ncc(C(=O)Nc3c(C)cccc3Cl)s2)cc(N2CCN(CCO)CC2)n1`, the growth is 12% (inactive).
Regarding `COc1ccc(-c2ccc(-c3ccc(C(=N)N)cn3)s2)cc1Cl`, the growth is -50.5% (active).
For the molecule `CNC(=O)c1cc(Oc2ccc3nc(NC(=O)Nc4ccc(C(F)(F)F)cc4)sc3c2)ccn1`, the growth is 67.4% (inactive).
Same read-out and setting: the result for `COc1ccc(CCNC(=O)COc2cc3c(Nc4ccc(F)c(Cl)c4)ncnc3cc2OC)cc1OC` reads 95.7% (inactive).
The same measure, in the same setting: then `Cc1ccc(S(=O)(=O)Nc2cc(Sc3ccccc3)c(O)c3ccccc23)cc1`, with 112% (inactive); and `Nc1nc(Nc2cccnc2)sc1C(=O)c1ccccc1F`, with 21.2% (inactive).
Same read-out and setting: then `O=C(Cn1cc(CN2CCN(c3ccnc4cc(Cl)ccc34)CC2)nn1)Nc1cccc([N+](=O)[O-])c1`, with 71.9% (inactive); and `CCOc1nc(-c2ccccc2)cc2c(O)c(C(=O)N/N=C/c3ccc(N(C)C)cc3)[nH]c(=O)c12`, with 65.2% (inactive).

In the next test the test system is NCI-H460 lung. Described as above. The conditions noted are these: 10 µM unless noted.
Turning to `C=C[C@]1(C)C=C2CC[C@@H]3C(C)(C)C(=O)CC[C@@]3(C)[C@@H]2CC1`, the growth is 109% (inactive).
Still for that read-out and setting: then `CN(C)CC1(C)Cc2ccsc2C1O` (configuration not stated), with 112% (inactive) and 108% (inactive).
Same read-out and setting: then `CCN(CC)/C([O-])=c1\cccc\c1=C1\N=C(c2ccccc2)N=C1[n+]1ccc(-c2ccccc2)cc1`, with 103% (inactive); and `Cc1oc2c(Cc3ccc(NC(=O)c4ccc(Cl)cc4)cc3)ncnc2c1C(=O)NO`, with 97.3% (inactive).
On the same count and under the same terms, then `COc1cc(CNC(=O)CCCC/C=C/C(C)C)ccc1O`, with 106% (inactive) and 114% (inactive).
With `CC1=C2[C@@H](CC1)[C@]1(C)O[C@@](C(C)C)(C[C@H]1OC(=O)CO)[C@H]2OC(=O)C1CC1c1ccccc1` (some centres not stated), the growth is 85.6% (inactive).
The same measure, in the same setting: then `O=C1OCC2=C1C(c1cccc(C(F)(F)F)c1)c1cc3c(cc1N2CCO)CCC3` (configuration not stated), with 3.4% (active); and `COc1ccc(/C=N/C2=C(C#N)C(c3ccccc3)c3c(ccc4ccccc34)O2)cc1` (configuration not stated), with 15.5% (inactive).
On the same count and under the same terms, then `O=C(CCl)N(O)c1ccc(/C=C/c2ccccc2)cc1`, with 85.4% (inactive) and 73% (inactive).
With `N#C/C(=C\c1ccc(Br)cc1)n1nnc2c(F)cccc21`, the growth is -33.7% (active).
With `O=C(/C=C/c1ccccc1)c1cccs1`, the growth was 93.3% (inactive) and 109% (inactive).
Take `COc1ccc(Nc2nn3c(SCC(=O)c4ccc(C)cc4)nnc3s2)cc1`: the growth is 97.9% (inactive).
Regarding `CN(Cc1ccccc1)c1nc(Cl)c(C2CC(c3ccc4c(c3)OCO4)=NN2c2cc(Cl)cc(Cl)c2)s1` (configuration not stated), the growth is 103% (inactive).
As to `Cc1nnc(NS(=O)(=O)c2ccc(N=Nc3ccc(N)nc3N)cc2)s1`, the growth was 110% (inactive) and 112% (inactive).
For the molecule `CC[C@H](C)[C@H](NC(=O)[C@H](CCCCN)NC(=O)[C@H](CCCCN)NC(=O)[C@@H](NC(=O)[C@@H](NC(=O)[C@@H](N)Cc1cnc[nH]1)[C@@H](C)CC)[C@@H](C)CC)C(=O)N[C@@H](CCCNC(=N)N)C(=O)N[C@H](C(=O)N[C@@H](Cc1c[nH]c2ccccc12)C(=O)N[C@@H](Cc1ccc(O)cc1)C(=O)N[C@@H](CCCNC(=N)N)C(=O)N[C@@H](CCCCN)C(=O)N[C@@H](C)C(=O)N[C@@H](Cc1c[nH]c2ccccc12)C(=O)N[C@@H](Cc1cnc[nH]1)C(=O)N[C@H](C(=O)N[C@@H](CC(C)C)C(=O)NCC(=O)N[C@@H](CCCCN)C(=O)N[C@H](C(N)=O)C(C)C)C(C)C)[C@@H](C)O`, the growth was 7.38% (active).
Still for that read-out and setting: the result for `O=S(=O)(Nc1cc(Sc2cccc3cccnc23)c(O)c2ccccc12)c1ccc(F)cc1` reads 4.76% (active); that for `COc1ccc2c(c1)CCNC21C(=O)Nc2c(Br)cc(Br)cc21` (configuration not stated), 101% (inactive); that for `CCCn1nc(C(=O)N2CCCCC2)c2c1CCC(N1CCC(c3ccncc3)CC1)C2` (configuration not stated), 110% (inactive).
On the same count and under the same terms, then `C=C1C(=O)O[C@@H]2[C@H]3[C@H](COC(C)=O)[C@@H](OC(C)=O)C[C@H]3C(=C)[C@@H](O)C[C@@H]12`, with 103% (inactive); and `CC(=O)N1N=C(c2ccc(F)cc2)CC1c1sc(N(C)Cc2ccccc2)nc1Cl` (configuration not stated), with 106% (inactive).
Still for that read-out and setting: the result for `O=C(/C=C/c1ccc([N+](=O)[O-])cc1)c1ccccc1` reads 105% (inactive); that for `COc1ccc(C(CC(=O)c2ccc3c(c2)OCO3)C(=O)O)cc1OC` (configuration not stated), 102% (inactive) and 112% (inactive); that for `CCN1CCN(CC(=O)Nc2nc3ccc(NCc4ccc(C)cc4)cc3s2)CC1`, 44.5% (inactive).
As for `Clc1cccc(Nc2ncnc3ccc(-c4cncc(-n5cnnn5)c4)cc23)c1`, the growth is 81.6% (inactive).
The same measure, in the same setting: the result for `CCc1c2c(nc3ccc(OCc4ccc(B5OC(C)(C)C(C)(C)O5)cc4)cc13)-c1cc3c(c(=O)n1C2)COC(=O)[C@]3(O)CC` reads 1.68% (active); that for `COc1ccc(/C=N\Nc2nc(SCC(C)C)nc(-c3ccc(OC)cc3)c2C#N)cc1`, -11.1% (active); that for `COc1cc2nc3cc([N+](=O)[O-])ccc3c(NCCNCC(C)(C)O)c2cc1OC`, -38.7% (active).
On the same count and under the same terms, then `COc1ccc(C(=O)c2ccc(OC)c(OC)c2OC)cc1`, with 20.1% (inactive) and 5.6% (active); and `N=C1/C(=C2\NC3C=CC=CC3S2)C(c2ccc(Cl)cc2)C2C(=O)N(c3ccccc3)C(=S)N12` (configuration not stated), with 107% (inactive).
On to `CC1=CC(C)(C)NC(=S)N1c1ccc(Cl)cc1`, for which the growth is 101% (inactive) and 112% (inactive).
Still for that read-out and setting: the result for `Cc1nn(-c2nc(-c3cc4ccccc4oc3=O)cs2)c(C)c1N=Nc1ccccc1` reads 108% (inactive); that for `Cc1nc(Nc2ncc(C(=O)Nc3c(C)cccc3Cl)s2)cc(N2CCN(CCO)CC2)n1`, 74.3% (inactive) and 42.7% (inactive).
The same measure, in the same setting: the result for `COc1ccc(-c2ccc(-c3ccc(C(=N)N)cn3)s2)cc1Cl` reads -93% (active); that for `CNC(=O)c1cc(Oc2ccc3nc(NC(=O)Nc4ccc(C(F)(F)F)cc4)sc3c2)ccn1`, 33.4% (inactive); that for `COc1ccc(CCNC(=O)COc2cc3c(Nc4ccc(F)c(Cl)c4)ncnc3cc2OC)cc1OC`, 95.7% (inactive).
The same measure, in the same setting: the result for `Cc1ccc(S(=O)(=O)Nc2cc(Sc3ccccc3)c(O)c3ccccc23)cc1` reads 105% (inactive); that for `Nc1nc(Nc2cccnc2)sc1C(=O)c1ccccc1F`, 21.7% (inactive); that for `O=C(Cn1cc(CN2CCN(c3ccnc4cc(Cl)ccc34)CC2)nn1)Nc1cccc([N+](=O)[O-])c1`, 98% (inactive).
On to `CCOc1nc(-c2ccccc2)cc2c(O)c(C(=O)N/N=C/c3ccc(N(C)C)cc3)[nH]c(=O)c12`, for which the growth is 106% (inactive).
